# Bioassay records: PubChem, National Center for Advancing Translational Sciences (NCATS)
# Rows were chosen to be rich in hits. Some 12% of all compounds tested hit in one or more screens of this group.
# Shiga toxin inh = A qHTS for Small Molecule Inhibitors of Shiga Toxin. Vero cells, Shiga toxin protein synthesis inhibition reporter. inhibition, % at 38.7 µM. actives 9.2% (n = 290,000). AID 2315, 2010; in the data active = inhibition mostly above about 28%, no sharp cut-off; inactive = mostly below about 43%; also: 0% is about no effect
# Lassa entry inh = qHTS for Inhibitors of binding or entry into cells for Lassa Virus | Lassa virus pseudotype entry inhibition, cell reporter | Potency, µM (series often up to 37.9 µM), for inactives: at the top dose activity change, negative = inhibition, hits mostly inhibitors | actives 1.2% (n = 300,000); calls by dose curve; tested in HEK293 cells; also: potency is read from the fitted curve at half-maximal effect; % is scaled to controls: 0 for no effect and ±100 for the full control effect; nearly all actives have a fitted effect of over 50% in size
# Cycloheximide cs = Cycloheximide Counterscreen for Small Molecule Inhibitors of Shiga Toxin | AID 2314, 2010 | max response, % | cell reporter, cycloheximide protein synthesis inhibition counterscreen | actives 12% (n = 300,000); in the data active = max response mostly above about 13%, no sharp cut-off; inactive = mostly below about 14%; also: read at 38.3 µM for the half of the compounds with a filed dose; 0% is about no effect
# MARV entry inh = qHTS for inhibitors of binding or entry into cells for Marburg Virus; Marburg virus pseudotyped entry inhibition, cell reporter; Potency, µM (top dose mostly 37.8 µM), inactives show at the highest dose activity change, negative = inhibition, hits mostly inhibitors; actives 1.8% (n = 300,000); calls by dose curve; tested in HEK293 cells; also: potency is read from the fitted curve at half-maximal effect; % is scaled to controls: 0 for no effect and ±100 for the full control effect
# * marks the source's active call; other numbers are inactive results; i = inactive; u = inconclusive; x = not tested or not shown; + = active, no number; [ ] = another dose, or the depositor's remark.
SMILES,Shiga toxin inh,Lassa entry inh,Cycloheximide cs,MARV entry inh
COc1cccc2c1Oc1ncccc1N(C(=O)CCC(=O)NCc1cccc(C)c1)C2,-2,x,-3,x
C[C@@]12C=Cc3occc3C1CC[C@@]13C[C@@H](CCC12)[C@@](O)(CO)C3 (some centres undefined),23,x,0,x
Fc1ccc(C2=CC(c3cccs3)n3nnnc3N2)cc1 (centres undefined),59*,-3%[46.1 µM],27*,-19%[46.1 µM]
C=CC(=O)NCc1ccc(-c2csnn2)cc1,-15,24%,-1,-3%
CC(=O)c1cccc(NC(=O)c2ccc3c(c2)OCO3)c1,x,14%,52*,-5%
Cn1ncc(Cl)c1C(=O)Nc1ccc2c(c1)OCO2,47,x,21*,x
CC(C)Sc1nc2ccccc2n2cnnc12,-7,-16%[46.1 µM],12,u
N#Cc1cccc(Cn2nnc(-c3ccccc3)n2)c1,21,0%,13*,u
CCOC(=O)C1CCN(S(=O)(=O)c2cc(-c3cc(C)no3)ccc2OC)CC1,x,14%[46.1 µM],x,x
CC(=O)Nc1ccc(OCc2cnc(Cl)s2)cc1,35,x,25*,17%[46.1 µM]
Fc1ccc(-c2ccc(CNCCSc3nnnn3-c3ccccc3)o2)cc1,x,17%[46.1 µM],x,u
CC1CC(=O)N(CC(=O)NCc2ccccc2)c2ccccc2S1(=O)=O (centres undefined),-9,7%[46.1 µM],-1,-16%[46.1 µM]
CCN1CCN(C(=S)Nc2ccc(Cl)cc2Cl)CC1,26,-24%,25*,-37%
COc1cc(CNc2ccc3c(c2)ncn3C(C)C)cc(OC)c1OC,x,-3%[46.1 µM],x,u
COc1ccc(C(CNC(=O)C(Cc2ccccc2)NC(N)=O)N(C)C)cc1 (centres undefined),38,x,7,x
COc1ccc2oc(C(=O)Nc3nc4ccc(S(C)(=O)=O)cc4s3)c(C)c2c1,x,25%,x,-17%
CCCOc1ccc(C(=O)Nc2cc(-c3nc4ccccc4[nH]3)ccc2C)cc1,x,-25%[46.1 µM],x,x
Cc1ccc(NC(=O)/C(C#N)=C/c2ccc(C)o2)cc1,x,18%[46.1 µM],x,x
COCCCNC(=O)Cn1c(=O)nc(-c2ccccc2)c2ccccc21,x,-10%[46.1 µM],x,x
Cc1ccc(-n2nnnc2Sc2ccc(S(=O)(=O)NCCN(C)C)cc2[N+](=O)[O-])cc1,19,u,15,9.2µM*
CCS(=O)(=O)c1ccc(O)c(NC(=O)NC2CCCCC2)c1,13,6%,12*,21%[46.1 µM]
Nc1ccccc1C(=O)NCCN1CCNC1=O,4,x,3,x
O=C(O)CCCNS(=O)(=O)/C=C/c1ccccc1,-11,x,-2,x
CC(C)(C)c1ccc(/C=N/Nc2cccc(C(=O)O)c2)cc1,+,x,104*,x
COc1ccc2c(=O)c3c(=O)n(-c4ccccc4)c(-c4ccc(C)cc4)nc3oc2c1,-13,u,-1,2%
SMILES,Shiga toxin inh,Lassa entry inh,Cycloheximide cs,MARV entry inh
COc1cc(C)ccc1OCc1cc(C(=O)N(Cc2c(C)nn(C)c2C)C2CC2)no1,76*,-25%[46.1 µM],52*,u
COc1ccccc1C(=O)NNC(=O)c1cccc(Br)c1,x,x,35*,x
CN1CCN(C(=S)Nc2ccc(Cl)cc2Cl)CC1,12,-2%,16*,u
CC(=O)C1=C(C)N2CCN=C2S1,-11,-5%[46.1 µM],0,-12%[46.1 µM]
CC(C)N(C(=O)c1ccccc1-c1ccccc1)C(C)C,-20,-1%,1,-19%
CCOc1cc(C2/C(=C(/O)c3ccc(OC(C)C)cc3)C(=O)C(=O)N2CCCOC)ccc1O (centres undefined),87*,-3%,48*,-8%
C/C(=N\Nc1nncc2ccccc12)c1cccc(OC(F)F)c1,65*,2.8µM*,20*,u
CCc1cccc(C)c1Nc1nn2c(=O)c3ccccc3nc2s1,x,5%[46.1 µM],x,x
CCN(CC)CCN1C(=O)C(=O)/C(=C(/O)c2c(C)[nH]c(C(=O)OC)c2C)[C@@H]1c1cccc(OC)c1,x,x,x,24%
C/C(=N\NC(=O)c1ccc(O)cc1)c1ccc(NC(=O)Cc2ccccc2)cc1,170*,x,36*,x
CN=c1scc(C)n1/N=C/c1ccc(O)cc1,117*,u,38*,u
CCC(=O)N/N=C/c1ccc(-c2ccc([N+](=O)[O-])cc2)o1,-7,u,8,4%
COc1cc([N+](=O)[O-])ccc1NC(=O)CC1SC(=Nc2ccc(F)cc2)N(CCC2=CCCCC2)C1=O (centres undefined),-11,3.2µM*,3,u
COc1ccc(NC(=O)CN(C)S(=O)(=O)c2ccc3[nH]c4c(c3c2)CCCC4)cc1Cl,x,-21%[46.1 µM],x,x
COc1ccc(OCCSc2nc(N)cc(N)n2)cc1,101*,u,49*,2%
Cc1nc(NCCc2ccccc2)sc1C(=O)N(C)C,58*,-18%,37*,u
COc1cc2c(cc1OC)C(c1ccc(-c3ccc(Cl)cc3Cl)o1)=NCC2,-14,14µM*,-3,6.3µM*
Cc1nonc1NC(=O)CSc1ccccn1,1,3%[46.1 µM],-5,0%[46.1 µM]
CCn1c(=N)n(CC(=O)c2cccc([N+](=O)[O-])c2)c2ccccc21,81*,5%[46.1 µM],38*,u
O=C(c1ccc(-c2ccccc2)cc1)N1CCN(c2ccccc2)CC1,28,x,13*,x
COc1cccc(C(=O)Nc2ccccc2NC(=O)c2cccc(OC)c2)c1,x,-20%,-1,-2%
Cc1nn(-c2ccccc2)c(C)c1/C=N/N1CCN(Cc2ccccc2)CC1,x,-20%,x,-37%
COc1cnn(-c2ccc(C)cc2)c(=O)c1SCc1ccccc1,84*,u,38*,25%
COCCNC(=S)N1CCN(c2nc(-c3ccc(F)cc3)cs2)CC1,19,x,12*,x
CCN(CC)CCN1C(=O)C(=O)/C(=C(/O)c2cccc(OC)c2)C1c1ccccn1 (centres undefined),49,6%,15*,2%
SMILES,Shiga toxin inh,Lassa entry inh,Cycloheximide cs,MARV entry inh
Cc1ccc(OCCCn2ccnc2)c([N+](=O)[O-])c1,3,u,-2,11%
CCc1nnc(NC(=O)c2ccc(COc3ccccc3)o2)s1,34,-2%,1,-4%
CCOC(=O)CCCn1ncn2c(cc3occc32)c1=O,63,u,55*,27%
CC(=O)c1cnc2nc(SCc3ccccc3)nn2c1C,47*,x,35*,x
COc1ccc(C(=O)COC(=O)c2ccc(N(C)C)cc2)cc1,-11,-1%[46.1 µM],-1,0%[46.1 µM]
CCN1C(=S)SC(=O)C1=C1C=C(C)OC(C)=C1,21,7%,7,u
COc1ccc(NC(=O)CCSc2nc(C)cs2)cc1,131*,u,32*,6%
O=C(Nc1cccc([N+](=O)[O-])c1)Nc1cccs1,37,x,32*,x
CCOc1ccc(Br)cc1S(=O)(=O)NC1=NCCCCC1,x,14%,x,u
O=C(O)[C@H]1C[C@@H](CP(=O)(O)O)CCN1,-8,x,4,x
S=C(NCc1cccnc1)Nc1ccc(Oc2ccccc2)cc1,0,x,12,x
